Laboratory results: PubChem BioAssay

biological target: Focal adhesion kinase 1 (Homo sapiens) (UniProt Q05397); test: PTK2 protein binding on printed compound slides – biochemical, small-molecule microarray, 635/667 nm fluorescence, BSA, DTT, primary screen (AID 1130); conditions: 635 nm fluorescence, higher = more signal;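 further: composite of spot emission at 667 nm and signal to noise over triplicate slides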
Sequence (Q05397 whole entry, looked up): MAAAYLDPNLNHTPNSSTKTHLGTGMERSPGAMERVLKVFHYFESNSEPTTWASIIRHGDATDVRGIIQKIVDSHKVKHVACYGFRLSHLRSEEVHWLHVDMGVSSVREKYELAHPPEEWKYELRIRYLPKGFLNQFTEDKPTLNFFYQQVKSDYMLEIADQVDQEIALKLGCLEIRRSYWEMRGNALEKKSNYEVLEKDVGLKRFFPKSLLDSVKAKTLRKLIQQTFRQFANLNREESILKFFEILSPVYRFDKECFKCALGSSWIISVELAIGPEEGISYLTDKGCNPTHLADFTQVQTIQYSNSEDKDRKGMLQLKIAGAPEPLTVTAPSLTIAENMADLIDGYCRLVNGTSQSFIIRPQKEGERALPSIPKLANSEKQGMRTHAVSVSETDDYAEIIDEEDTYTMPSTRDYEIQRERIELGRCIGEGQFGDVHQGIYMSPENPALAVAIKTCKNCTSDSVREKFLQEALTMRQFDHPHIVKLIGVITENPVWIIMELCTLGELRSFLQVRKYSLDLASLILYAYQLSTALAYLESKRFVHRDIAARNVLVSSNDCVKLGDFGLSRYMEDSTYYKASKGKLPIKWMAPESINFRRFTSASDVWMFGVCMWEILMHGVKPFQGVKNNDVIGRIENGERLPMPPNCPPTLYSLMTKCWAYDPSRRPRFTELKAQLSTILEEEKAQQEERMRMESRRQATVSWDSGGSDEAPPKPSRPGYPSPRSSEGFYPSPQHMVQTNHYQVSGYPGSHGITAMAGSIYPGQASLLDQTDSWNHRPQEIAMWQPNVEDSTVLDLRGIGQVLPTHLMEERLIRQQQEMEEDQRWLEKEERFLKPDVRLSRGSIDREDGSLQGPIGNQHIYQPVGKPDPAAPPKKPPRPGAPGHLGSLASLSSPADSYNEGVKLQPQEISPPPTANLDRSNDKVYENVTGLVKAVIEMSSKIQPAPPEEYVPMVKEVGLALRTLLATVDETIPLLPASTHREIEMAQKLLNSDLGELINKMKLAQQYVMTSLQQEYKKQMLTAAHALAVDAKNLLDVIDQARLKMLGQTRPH

Q: With `CCOC(=O)CCN1C(=O)[C@H]2[C@H]3[C@H](O)[C@H](O)CC(=NOC[C@@H](O)COCc4ccco4)[C@@H]3CC[C@H]2C1=O` as the molecule, how does the composite z-score read?
A: 0.144

Q: With `COc1ccc([Si](C)(C)[C@H]2[C@H](CC(=O)N3CCC[C@H]3CO)O[C@@]3(C(=O)N(Cc4cccc(N5C(=O)COc6ccccc65)c4)c4ccccc43)[C@@H]2C)cc1` as the molecule, how does the composite z-score read?
A: 0.392

Q: Which composite z-score does the source give for `CC(=O)OC[C@H]1O[C@H](CCON=C(C)CCC(=O)OC[C@H]2O[C@H](C#Cc3ccccc3)C=C[C@@H]2Oc2ccc(C)cc2)C=C[C@@H]1OC(C)=O` here?
A: 0.369

Q: With `CCOC(=O)[C@H](CC(C)C)NC(=O)CCC1CC(OC(=O)NCc2cccc3ccccc23)CC2(CCCC(COC(=O)NCCN3CCOCC3)O2)O1` (stereo partly specified) as the molecule, how does the composite z-score read?
A: 0.465

Q: Which composite z-score does the source give for `CN1C(=O)C2C=CC(C(O)C(c3ccccc3)c3ccccc3)N(NC(=O)OC(C)(C)C)C2C1=O` (stereo unspecified) here?
A: 0.666

Q: How did the composite z-score turn out when `Cc1cc2c(c(=O)o1)[C@H](O)[C@H]1O[C@H]1C2=O` was run?
A: -0.21

Q: `O=C(NN=C1C[C@@H](O)[C@@H](O)[C@@H]2[C@@H]3C(=O)N(c4cccc(Oc5ccccc5)c4)C(=O)[C@@H]3CC[C@@H]12)OCc1ccccc1` was tested. Which composite z-score did it give?
A: 0.0623

Q: For `COC(=O)C1=CCC(c2cccc(Cl)c2)O1` (stereo unspecified), which composite z-score is on record?
A: -0.126

Q: How did the composite z-score turn out when `NC(=O)NCC#Cc1ccc2c(c1)[C@]1(C(=O)N2)[C@H](c2ccc(O)cc2)N2[C@H](c3ccccc3)[C@H](c3ccccc3)OC(=O)[C@H]2[C@@H]1C(=O)N1CCCCCCC1` was run?
A: -0.222

Q: `CC(C)[C@@H](OCc1ccccc1)[C@H](C)C=NOC[C@@H](C)[C@H](OCc1ccccc1)C(C)C` was tested. Which composite z-score did it give?
A: 0.121

Q: With `COc1ccc(O[C@H]2C=C[C@@H](c3ccccc3)O[C@@H]2COC(=O)N2CCCCC2)cc1` as the molecule, how does the composite z-score read?
A: -0.073

Q: With `CO[C@@H]1COC(=O)CC=C[C@@H](C)[C@H](OC)COC(=O)[C@H](COCc2ccccc2)NC(=O)CC=C[C@H]1C` as the molecule, how does the composite z-score read?
A: -0.843

Q: Which composite z-score does the source give for `CO[C@@H]1COC(=O)[C@@H]2CCCN2C(=O)[C@@H](C)COC(=O)[C@H](COCc2ccccc2)NC(=O)CC=C[C@H]1C` here?
A: 0.0252

Q: Which composite z-score does the source give for `CC(=O)OC[C@H]1O[C@H](CCON=C(C)CCN2CCc3nc(-c4ccccc4)c(-c4ccccc4)cc3C2)C=C[C@@H]1OC(C)=O` here?
A: 0.186

Q: How did the composite z-score turn out when `CCCC[C@@H](O)C1=C(C)C[C@H]2C(=O)N(Cc3ccccc3)C(=O)[C@H]2[C@H]1CO` was run?
A: -0.0945

Q: With `O=C1[C@H]2[C@H]3[C@H](O)[C@H](O)CC(=NO[C@@H]4O[C@H](CO)[C@@H](O)[C@H](O)[C@H]4O)[C@H]3CC[C@H]2C(=O)N1C1CCCCC1` as the molecule, how does the composite z-score read?
A: 0.84

Q: How did the composite z-score turn out when `COC(=O)C1=C(C)[C@@H](O)[C@@H](C)[C@H](c2c(OC)c(OC)c(C)c(OC)c2OC)O1` was run?
A: 0.132

Q: How did the composite z-score turn out when `COc1ccc(-c2ccc3c(n2)CCCN3CC(O)CN2CCCc3nc(C)c(C)cc32)cc1` (stereo unspecified) was run?
A: 0.351

Q: For `CC(C)(C)OC(=O)CC[C@]1(C(=O)NCc2ccccc2)N=C(c2ccc(OCCCO)cc2)O[C@H]1c1ccccc1`, which composite z-score is on record?
A: 1.36

Q: For `CC(=O)OC[C@H]1O[C@H](C#CCCCc2ccccc2)C=C[C@@H]1OC(C)=O`, which composite z-score is on record?
A: 0.126

Q: For `CS(=O)(=O)CCOC(=O)C1=CC(CCCO)=CC(c2cccs2)N(Cc2cccc(OC(F)(F)F)c2)C=C1C(=O)OCCS(C)(=O)=O` (stereo unspecified), which composite z-score is on record?
A: 0.905

Q: How did the composite z-score turn out when `NCCCCCNC(=O)[C@@H]1C[C@@H]2C(=O)N3CCC[C@H]3C(=O)N2[C@@H]1c1cccc(OCCO)c1` was run?
A: 1.13

Q: How did the composite z-score turn out when `CC(C)=C1C(=O)C(c2ccccc2)=C2CN3C(=O)N(CCc4ccccc4)C(=O)[C@]3(Cc3ccc(F)cc3)[C@H]21` was run?
A: -0.0639

Q: For `COc1ccc(COC(=O)NN=C2C[C@@H](O)[C@@H](O)[C@@H]3[C@@H]4C(=O)N(Cc5ccc6c(c5)OCO6)C(=O)[C@@H]4CC[C@@H]23)cc1`, which composite z-score is on record?
A: 0.256

Q: How did the composite z-score turn out when `CCOC(=O)C[C@H]1[C@H](OC(=O)c2ccc(C(=O)c3ccccc3)cc2)[C@@H](NC(=O)c2ccc(-c3ccccc3)cc2)c2cc(OCCCO)ccc2N1C(=O)c1ccc2ccccc2n1` was run?
A: 0.0723

Q: With `C[C@@H]1CC[C@H]2C(=O)O[C@H](COc3ccc(C(C)(C)C)cc3)CN2[C@H]1c1ccc(Br)cc1` as the molecule, how does the composite z-score read?
A: -0.0482

Q: `CC(C)CON=C1C[C@@H](O)[C@@H](O)[C@@H]2[C@@H]3C(=O)N([C@@H](C)c4ccccc4)C(=O)[C@@H]3CC[C@H]12` was tested. Which composite z-score did it give?
A: 0.657

Q: For `O=C1CCCC=C1C(O)CCOCc1ccccc1` (stereo unspecified), which composite z-score is on record?
A: -0.0626

Q: For `CCc1cccc(NC(=O)O[C@H]2[C@H](OC(=O)Nc3ccc4c(c3)OCO4)[C@@H](OC(=O)Nc3ccc4c(c3)OCO4)[C@@H](OC)O[C@@H]2CO)c1`, which composite z-score is on record?
A: -0.106

Q: For `O=C1[C@H]2[C@H]3[C@H](O)[C@H](O)CC(=NO[C@@H]4O[C@H](CO)[C@@H](O)[C@H](O)[C@H]4O)[C@@H]3CC[C@H]2C(=O)N1Cc1ccc2c(c1)OCO2`, which composite z-score is on record?
A: 0.293

Q: `COC(=O)[C@H](C)NC(=O)[C@@H](C)CO` was tested. Which composite z-score did it give?
A: 0.48

Q: For `CC1CC/C=C\[C@H]2OC34C=CCN(Cn5nnc6ccccc65)C(=O)[C@H]3N(CCO)C(=O)[C@@H]4C2C(=O)O1` (stereo partly specified), which composite z-score is on record?
A: 1.42

Q: How did the composite z-score turn out when `O=C1CCCC2OC12C(O)CCc1ccccc1` (stereo unspecified) was run?
A: 0.0538

Q: `CO[C@@H]1COC(=O)[C@H](C)NC(=O)[C@@H](C)COC(=O)CCC[C@H]1C` was tested. Which composite z-score did it give?
A: 0.574

Q: How did the composite z-score turn out when `CCN1C(=O)[C@H]2[C@H]3[C@H](O)[C@H](O)CC(=NOC[C@@H](C)[C@H](OCc4ccccc4)C(C)C)[C@@H]3CC[C@H]2C1=O` was run?
A: -0.0745

Q: `O=C1[C@H]2[C@H]3[C@H](O)[C@H](O)CC(=NOCc4ccccc4)[C@@H]3CC[C@H]2C(=O)N1C1CCCCC1` was tested. Which composite z-score did it give?
A: 0.179
